Measurements: PubChem BioAssay AID504329 (Southern Research Specialized Biocontainment Screening …, 2011)
In all, about 340,000 compounds went through this assay and about 1,000 (0.29%) were called active. A selection follows. Results with a measured potency or affinity are listed apart. A number with no mark means an inactive call. No stated cut-off is given here; in the data, inconclusive means inhibition above about 27% without an active follow-up result; inactive means below that.

test: NS1A inhibition, H1N1 influenza, cell based functional assay (AID 504329); conditions: percent inhibition, at 12.5 µM, hits give high values

Row | SMILES | inhibition [%]
1 | CCOC(=O)c1c(NC(=O)COC(=O)c2ccccn2)sc(C(=O)N(C)C)c1C | -8.42
2 | CCOC(=O)c1sc(NC(=O)CNCc2cccnc2)c(C(=O)OCC)c1C | -2.69
3 | COCCN(C(=O)c1csnn1)C(C(=O)NC1CCCCC1)c1ccccc1F (stereo unspecified) | -4.23
4 | CCCSc1ccc([C@H]2N[C@@](C)(C(=O)OC)[C@H]3C(=O)N(C)C(=O)[C@@H]23)cc1 | 6.02
5 | COC(=O)c1cc2cc(NS(=O)(=O)c3ccc(C)cc3)ccc2s1 | -3.1
6 | O=C(N=Nc1c(O)[nH]c2ccccc12)c1ccc(CN2CCOCC2)cc1 | 7.41
7 | N=C(N)N=Nc1c(O)[nH]c2ccc(Br)cc12 | -0.68
8 | Oc1[nH]c2ccc(Br)cc2c1N=NC(=S)Nc1ccc(F)cc1 | -7.69
9 | NC(=S)N=Nc1c(O)[nH]c2ccccc12 | 14.1
10 | Cc1ccc(N(CC(=O)NC2CCCCC2)C(=O)CNC(=O)c2ccco2)cc1C | 7.87
11 | CC(C)c1ccc(C(=O)OCC(=O)NC2CCCC2)cc1 | 1.66
12 | CCOc1ccc(N2CC(O)(c3cccs3)[N+]3=C2CCCC3)cc1 (stereo unspecified) | 2.37
13 | COc1ccccc1C(=O)NC(CCSC)C(=O)NCc1ccncc1 (stereo unspecified) | -4.75
14 | CCc1cc2c(=O)oc(-c3ccc(F)cc3)nc2s1 | -6.8
15 | COC(=O)C1CC2=C(CCC2=O)N(c2ccccc2)C1=O (stereo unspecified) | -7.88
16 | Cc1ccc(S(=O)(=O)N(C)C)cc1NC(=O)COC(=O)/C(=C/c1ccc(F)cc1)c1cccs1 | -0.58
17 | O=C1/C(=C/c2ccccc2)Nc2ccccc21 | 14.7
18 | O=C1Nc2ccccc2C1=O | 0.1
19 | O=C(COC(=O)CN1C(=O)COc2ccccc21)NCc1ccc(F)cc1 | -6.84
20 | COc1ccc(CN(C)CC(=O)Nc2sc3c(c2C#N)CCC3)c(OC)c1 | -1.01
21 | CCc1ccc(NSc2ccccc2[N+](=O)[O-])cc1 | 28.4
22 | O=[N+]([O-])c1nn(-c2ccccc2)[n+]([O-])c1N1CCN(c2ccccc2F)CC1 | 2.62
23 | CC(=O)c1ccc(NC(=S)Nc2ccc(Br)c(Cl)c2)cc1 | -4.9
24 | Cc1ccc(N=C2C(=O)Nc3ccccc32)cc1 | -4.95

Row | SMILES | inhibition [%]
25 | CC(=O)N(C)c1ccc(N=C2C(=O)Nc3ccccc32)cc1 | 3.21
26 | C=CCn1c(SCC(=O)N(C)C)nc2cc(C(=O)O)ccc2c1=O | -7.19
27 | C=CCn1c(Sc2ccccc2)nc2c1c(=O)[nH]c(=O)n2C | -6.06
28 | COc1ccc([C@H]2CC(=O)C=C(c3ccc(O)cc3)C2)cc1OC | -4.89
29 | CN(C)c1ccc(C(=O)NN2C(=O)c3ccccc3C2=O)cc1 | -1.57
30 | CN(C)c1ccc(/C=N/N2C(=O)c3ccccc3C2=O)cc1 | -9.49
31 | CCc1ccc(-c2cc(C)no2)cc1S(=O)(=O)Nc1cc(C)on1 | 1.29
32 | Cc1ccccc1-c1nc(CS(=O)CC(=O)NCCN2CCOCC2)c(C)o1 (stereo unspecified) | -1.58
33 | CC(C)(C)C1=CC(O)(c2ccccc2)C=C(C(C)(C)C)C1=O | -2.37
34 | Nc1ccccc1N=Nc1ccccc1N | 18.4
35 | COc1cccc(NC(=O)COC(=O)c2ccco2)c1 | 7.2
36 | CCOc1cccc(CNCCCSc2ncccn2)c1 | 1.33
37 | O=C(O)c1cccc2cccc(-c3c4ccc(=O)c(O)c-4oc4c(O)c(O)ccc34)c12 | 13
38 | O=C1c2ccccc2C(=O)c2c1ccc(O)c2O | 17.2
39 | Cc1ccc(OCCNC(=O)C2CC(=O)N(Cc3ccccc3)C2)cc1 (stereo unspecified) | 4.88
40 | CC1CCN(S(=O)(=O)c2ccccc2[N+](=O)[O-])CC1 | 16.9
41 | CC1CCN(CC(O)COc2ccc(-c3ccccc3)cc2)CC1 (stereo unspecified) | 19.9
42 | Cc1nn(-c2cc(N3CCCCC3)ccc2N)c(=O)c2ccccc12 | 2.92
43 | CN1CCN(c2ccc(N)c(N3CCN(C)CC3)c2)CC1 | 17.9
44 | O=C(C[C@@H]1C/C=C\C[C@@H](Cc2ccc(F)cc2)C(=O)OCCNC1=O)NCCO | 0.47
45 | O=C1Nc2ccc(Br)cc2C12OCCO2 | -14.6
46 | CCOc1ccc(C(=O)NCc2ccc3c(c2)OCO3)cc1OCC | -1.8
47 | O=C(COC(=O)c1ccc[nH]c1=O)NC1CCCCCCC1 | -1.92
48 | N#CC(c1ccc(Cl)cc1)c1ccc2c(C(F)(F)F)cc(C(F)(F)F)nc2n1 (stereo unspecified) | 21.3

Row | SMILES | inhibition [%]
49 | FC(F)(F)c1cc(C(F)(F)F)c2ccc(Oc3ccccc3)nc2n1 | -1.17
50 | N#CC(c1cccc(Cl)c1)c1ccc2c(C(F)(F)F)cc(C(F)(F)F)nc2n1 (stereo unspecified) | 20.9
51 | Cc1ccc(/C=N/Nc2ccc3c(C(F)(F)F)cc(C(F)(F)F)nc3n2)cc1 | -11.1
52 | O=C(C1=C[C@H](c2ccc3c(c2)OCO3)C[C@H](OCCCCO)O1)N1CCOCC1 | -1.7
53 | O=C(c1cc2cc(F)ccc2[nH]1)N1CCCC(Nc2ccc(F)cc2)C1 (stereo unspecified) | 9.28
54 | CCc1ccc(S(=O)(=O)/N=C2\C=C(NS(=O)(=O)c3ccccc3)C(=O)c3ccccc32)cc1 | 11.2
55 | CCc1ccc(S(=O)(=O)/N=C2\C=C(Nc3ccc(C(=O)O)cc3)C(=O)c3ccccc32)cc1 | 25.1
56 | CC(C)(C)c1ccc(S(=O)(=O)/N=C2\C=C(NS(=O)(=O)c3ccccc3)C(=O)c3ccccc32)cc1 | 11.3
57 | CC(C)c1ccc(S(=O)(=O)/N=C2\C=C(NS(=O)(=O)c3ccccc3)C(=O)c3ccccc32)cc1 | 14.3
58 | Cc1ccc(S(=O)(=O)Nc2c(NC3CCCCC3)c3ccccc3oc2=O)c(C)c1 | 0.02
59 | Cc1ccn(CCC(=O)N2CCCC(CCC(=O)N3CCN(c4ccccn4)CC3)C2)n1 (stereo unspecified) | -2.86
60 | Cc1cc(C)c(NC(=O)CNC(=O)COC(=O)CNC(=O)c2ccc(Cl)cc2Cl)c(C)c1 | -0.98
61 | CCOC(=O)N1CCC(NS(=O)(=O)c2cc(Br)cc3c2N(C(=O)CC)CC3)CC1 | 7.36
62 | Cc1ccc(Nc2c(-c3ccccn3)nc3cc(C)ccn23)cc1 | 53
63 | Cc1ccn2c(Nc3ccccc3)c(-c3ccccn3)nc2c1 | -0.92
64 | Cc1cccc(C)c1Nc1c(-c2ccccn2)nc2ccccn12 | 29.7
65 | Cc1ccccc1Nc1c(-c2ccccn2)nc2c(C)cccn12 | -0.06
66 | CCOC(=O)CN(C(=O)c1snc(C(N)=O)c1N)C(C(=O)NC1CCCCC1)c1ccc(F)cc1 (stereo unspecified) | 1.16
67 | COc1ccc(C(=O)N/C(=C\c2cn(C)c3ccccc23)C(=O)NCCCn2ccnc2)cc1OC | 4.02
68 | O=C(NCCc1ccc(Cl)cc1)C(=O)c1c[nH]c2ccccc12 | -31.4
69 | O=C(Nc1ccc(N2CCOCC2)cc1)C1CCCCN1S(=O)(=O)c1ccccc1 (stereo unspecified) | -25.6
70 | c1cc(CNCCN2CCNCC2)ccn1 | -2.65
71 | c1ccc(CN2CCNCC2)nc1 | 2.99
72 | CN(CCCNC(=O)CCC(=O)N1CCOc2ccc(Cl)cc21)Cc1ccccc1 | 3.8

Row | SMILES | inhibition [%]
73 | O=C(CN1C(=O)NC2(CCc3ccccc32)C1=O)c1cccs1 (stereo unspecified) | -5.04
74 | COc1ccc(/C=N/Nc2nnc(Cc3ccc(OC)c(OC)c3)c(=O)[nH]2)cc1 | 12.1
75 | COc1ccc(Cc2nnc(SC)[nH]c2=O)cc1OC | -0.91
76 | COc1ccc(Cc2nc3ccccc3n2CC(=O)N/N=C/c2ccc(C)cc2O)cc1OC | 1.09
77 | COc1ccc(/C=N/Nc2nnc(Cc3ccc(OC)c(OC)c3)c(=O)[nH]2)cc1OC | -2.26
78 | COc1ccc(CCN=Cc2ccccc2O)cc1OC | -18.6
79 | CCc1ccc2[nH]c3nc(N/N=C/c4ccc(O)cc4O)nnc3c2c1 | 1.89
80 | COc1ccccc1/C=N/Nc1nc(C)cc(C)n1 | -18.3
81 | COc1ccc(Cc2nccc3cc(OC)c(OC)cc23)cc1OC | 0.89
82 | COc1ccc(NC2c3ccccc3C(=O)N2c2ccccn2)cc1Cl (stereo unspecified) | 25
83 | Cn1c(=O)c(=O)n(C)c2cc(S(=O)(=O)NCc3ccc(Cl)cc3)ccc21 | -12
84 | O=C(CSc1ccccc1)NNC(=O)c1ccncc1 | -1.89
85 | CC(C)CC(=O)Nc1nnc(S(=O)(=O)Nc2ccccc2)s1 | 0.61
86 | CCCCn1c(=O)[nH]c(=O)c2c1nc(-c1ccccc1OC(F)F)n2C | -2.54
87 | Cc1ccc(NCC(=O)N/N=C/c2cccn2C)cc1 | 1.43
88 | Cc1cc(N2CCN(CC(O)C(F)(F)F)CC2)c2ccccc2n1 (stereo unspecified) | 15.7
89 | CCC(CO)Oc1cc(NCc2cccc(C(F)(F)F)c2)c2ncn(C(C)C)c2c1 (stereo unspecified) | -6.24
90 | COCCN(CC1CCCN(C2Cc3ccccc3C2)C1)C(=O)CCC(C)=O (stereo unspecified) | -22.6
91 | CN(CC(=O)Nc1ccc(Cl)cc1F)C1=NS(=O)(=O)c2ccccc21 | 5.4
92 | COc1ccc(S(=O)(=O)Nc2ccc(NC(C)=O)cc2)cc1[N+](=O)[O-] | 9.65
93 | CCOc1ccc(CNc2ccc(N3CCCC3)cc2)cc1 | 21.7
94 | Clc1ccc(CNc2ccc(N3CCN(Cc4ccccc4)CC3)cc2)cc1 | 20.5
95 | CCOc1c(Cl)cc(CNc2ccc(N3CCCC3)cc2)cc1OC | 15.9
96 | COc1cc(CNc2ccc(N3CCCC3)cc2)cc(Cl)c1OC | 21.3
